Results from PubChem BioAssay AID588675 (Johns Hopkins Ion Channel Center, 2011).
The whole screen tested about 310,000 compounds, of which about 1,900 (0.61%) were called active.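 Rule for the calls: active = plate-corrected calcium response at least 3 library SD above typical, normal starting fluorescence, not activating the receptor alone; inactive = the rest.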 What follows is part of a selection rich in actives, with near analogues and random picks from the rest.

biological target: Mas-related G-protein coupled receptor member X1 (Homo sapiens) (UniProt Q96LB2); test: allosteric enhancers of human MrgX1 signaling – HEK293 cells, Fluo-4 calcium flux, primary screen (AID 588675); settings: MrgX1-HEK293, Fluo-4 calcium flux, FDSS, at 10 µM; active compounds read high;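 note: compound read alongside a low EC10 to EC30 dose of BAM8-22 agonist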;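 for B-score: peak minus trough fluorescence over baseline measured at the second addition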
Sequence (Q96LB2 whole entry, looked up): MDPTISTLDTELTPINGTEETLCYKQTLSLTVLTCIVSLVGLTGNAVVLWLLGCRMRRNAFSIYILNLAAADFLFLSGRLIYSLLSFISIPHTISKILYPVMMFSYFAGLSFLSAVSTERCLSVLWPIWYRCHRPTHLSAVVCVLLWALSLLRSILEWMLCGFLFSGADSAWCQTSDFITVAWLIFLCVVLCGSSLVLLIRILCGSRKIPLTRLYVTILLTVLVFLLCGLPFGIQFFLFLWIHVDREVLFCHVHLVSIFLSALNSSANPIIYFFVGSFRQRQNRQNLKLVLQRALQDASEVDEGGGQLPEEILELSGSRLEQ

SMILES | B-score
Cc1oc2cc3oc(=O)ccc3cc2c1C | inactive
CCS(=O)(=O)C1=NSC2=NC(=O)/C(=C\c3cc(C)n(-c4cccc(OC)c4)c3C)C(=N)N21 | 10.5 (active)
O=C(/C=C/c1ccc(OCc2c(F)cccc2Cl)cc1)N1CCOCC1 | inactive
CCCCn1c(N)c(N(CCOC)C(=O)COc2c(C)cccc2C)c(=O)[nH]c1=O | inactive
Cc1nn(C(=O)c2ccoc2C)c(N)c1-c1ccccc1 | 15.4 (active)
CN(c1ccccc1)S(=O)(=O)c1ccc(NC(=O)COc2ccccc2)cc1 | inactive
C=C1c2c(Cl)ccc(O)c2C(O)=C2C(=O)[C@]3(O)C(O)=C(C(N)=O)C(=O)[C@@H](N(C)C)[C@@H]3[C@@H](O)C12 (stereo partly drawn) | inactive
CCOC(=O)c1ccccc1NC(=S)N1CCC(C(N)=O)CC1 | inactive
COc1ccccc1C(=O)NC(=S)NC12CC3CC(CC(C3)C1)C2 | inactive
Nc1nc(SC23CC4CC(CC(C4)C2)C3)ns1 | inactive
Fc1cccc(Cl)c1COc1ccc(-c2nnco2)cc1 | 13.2 (active)
O=S(=O)(Nc1ccc(Oc2ncccn2)c(Cl)c1)c1ccc(F)cc1 | inactive
CN1CCN(CCC(=O)N/N=C/C=C2\N(C)c3ccccc3C2(C)C)CC1 | inactive
O=C(c1cc(-c2ccc(F)cc2)on1)N1CCN(c2ccc(F)cc2)CC1 | inactive
CCOC(=O)Cc1csc(NC(=O)CN(C)S(=O)(=O)c2ccc3c(c2)CCC(=O)N3)n1 | inactive
COc1ccc(C(=O)CN2C(=O)NC3(CCc4ccccc43)C2=O)c(OC)c1 (stereo not drawn) | inactive
Cc1cccc(NC(=O)CCN2CC(C)CC(C)C2)c1 (stereo not drawn) | inactive
Cc1ccc(-n2[nH]c(C)c(/C=N/N3C(=O)c4cccc5cccc(c45)C3=O)c2=O)cc1 | inactive
Cc1nc(-c2ccccc2)cn2c1nc1ccccc12 | inactive
COC(=O)c1c(NC(=O)COC(=O)[C@@H](NS(=O)(=O)c2ccccc2)C(C)C)sc2c1CCC2 | inactive
CC(NC(=O)c1ccc(N2CCNCC2)c([N+](=O)[O-])c1)C12CC3CC(CC(C3)C1)C2 (stereo not drawn) | 6.65 (active)
Cc1occc1C(=O)Nc1nnc(C2CCCCC2)s1 | inactive
CC1CCN(CCCNC(=O)CN2C(=O)CSc3ccc(S(=O)(=O)N4CCCCC4)cc32)CC1 | inactive
